# This is part of a sample that, as a whole, favours compounds with a hit. Of some 83,000 tested, about 20% had one in any assay.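 Each cell line was grown in a 96-well plate and treated with one concentration of compound for 48 hours. Values below 10 were considered active.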 Unmarked numbers belong to inactive results. The source made the active and inactive calls.
# Key:
# Experiment in all cases: NCI-60 one-dose screen, 48 h (100 = growth as untreated, 0 = no growth, -100 = all killed)
# Conditions in all cases: 10 µM unless noted
# [1] = system: SK-MEL-2 melanoma
# [2] = system: EKVX NSCLC
# [3] = system: SN12C renal
# [4] = system: UO-31 renal
# [5] = system: TK-10 renal
# [6] = system: ACHN renal
# [7] = system: A498 renal
# [8] = system: CCRF-CEM leukemia
# [9] = system: MOLT-4 leukemia
# [10] = system: SR leukemia
# [11] = system: RPMI-8226 leukemia
# [12] = system: OVCAR-8 ovarian
# [13] = system: OVCAR-5 ovarian
# [14] = system: OVCAR-4 ovarian
# [15] = system: SK-OV-3 ovarian
# [16] = system: IGROV1 ovarian
# [17] = system: OVCAR-3 ovarian
# [18] = system: HS 578T breast
# [19] = system: NCI/ADR-RES ovarian
# [20] = system: T-47D breast
Structure (SMILES),growth [1],growth [2] [%],growth [3] [%],growth [4],growth [5] [%],growth [6],growth [7] [%],growth [8],growth [9],growth [10],growth [11],growth [12],growth [13] [%],growth [14] [%],growth [15],growth [16],growth [17],growth [18] [%],growth [19] [%],growth [20]
Cc1cc(C)cc(Nc2nccc(-c3c(-c4ccc(F)cc4)ncn3C3CCNCC3)n2)c1,21.4%,27.4,16.5,-28.6% (active),17.8,4.78% (active),53.2,-12.6% (active),-14.2% (active),-31% (active),-3.31% (active),-24.8% (active),35.2,30.3,9.09% (active),-40.1% (active),5.97% (active),24.3,15.3,15.2%
CN(CCC#N)C(=O)Nc1ccccc1,98.7%,105,111,87.3%,84.1,110%,90.4,111%,99.7%,96.5%,107%,102%,111,104,100%,106%,108%,105,102,97.2%
COc1cc(/C=C/C(=O)/C=C/c2cc3ccc(Cl)cc3[nH]c2=O)ccc1O,89.1%,94.4,63.9,60.3%,98,64.8%,78.8,23%,30.3%,10.8%,4.64% (active),6.97% (active),103,68,105%,40.7%,42.4%,73.8,41,88.8%
O=c1cc(/C=N\Nc2nc(-c3ccc(Cl)cc3Cl)cs2)c2cc(Cl)ccc2o1,92.9%,79.3,95,70.4%,120,97.7%,101,97.3%,98.1%,80.7%,90.8%,99.7%,96.9,85.3,81.8%,79.8%,101%,101,98.1,69.7%
Cc1nccc2c3ccc(OCc4cn(-c5ccc(Br)cc5)nn4)cc3n(CC(C)C)c12,53%,59.5,61.5,38.4%,41.1,61.9%,53,35.1%,2.93% (active),-13.9% (active),-16.2% (active),40.7%,68.2,58.8,43.4%,67.4%,57.8%,59.4,32.1,36.9%
COCCOCCOCc1n(Cc2ccc3ccccc3n2)c2ccccc2[n+]1Cc1ccc2ccccc2n1,-8.51% (active),71.6,11.4,67.3%,37.6,97.6%,78.1,31.6%,26.3%,9.58% (active),1.07% (active),19.9%,40.6,15.4,21.3%,20.2%,7.54% (active),47.1,102,-4.32% (active)
CC1(C)[C@@H](O)CC[C@]2(C)[C@H]3CC[C@@H]4[C@H]5[C@H](c6cn(-c7ccccc7)nn6)CC[C@]5(CO)CC[C@@]4(C)[C@]3(C)CC[C@@H]12,92.4%,88,90,79.9%,98.4,84.4%,87.6,94.4%,67.7%,64.7%,73.2%,85.2%,118,98.3,103%,119%,88.2%,94.6,80.9,63.9%
